Compound activity from PubChem.
Dicer processing: inhibitors of human Dicer processing of pre-microRNA | AID 1347074 | Q9UPY3 | z-score at 25 µM | 6% of 47,000 active | cat-ELCCA pre-miR-21 Dicer processing, chemiluminescence; stronger effect = higher value; in the data active = z-score above about 3, passing the limit was not always enough;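 also: plate controls were vehicle for no effect and no enzyme for full effect; higher signal means more uncleaved substrate so more Dicer inhibition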
Numbers without * were called inactive. Only a selection was taken, and hits are over-represented in it overall.

SMILES | Dicer processing
Nc1ncnc2nc(SCCC(=O)O)[nH]c12 | 3.8*
O=C(NCc1ccccn1)c1cc2n(n1)C(C(F)(F)F)CC(c1ccco1)N2 (stereo not given) | 0.16
C#CC(C)(C)NC(=O)NCCCCCCNC(=O)NC(C)(C)C#C | 1
C=CCOC(=O)C1=C(C)N=C2SCCC(=O)N2C1c1cccc(F)c1 (stereo not given) | 2
C=CCN(c1nc(C)c(Br)c(OC)n1)S(=O)(=O)c1ccc(C)cc1 | 3.6*
O=C(O)/C=C/C(=O)NNC(=O)c1sc2ccccc2c1Cl | 0.76
COc1ccc2c(oc(=O)c3ccccc32)c1C | 2.1
C/C(=N\NC1=NCCCN1)c1ccc(C)cc1 | -0.65
CC(C)(C)c1nnc(NC(=O)Nc2ccc(OC(F)(F)F)cc2)s1 | 0.21
CCSC1=C(C#N)C(c2ccccc2)CC(=O)N1 (stereo not given) | 0.38
CCn1nc(C)cc1/C(N)=N/OC(=O)c1cc(Cl)cc(Cl)c1 | -0.69
CC(C)(C)OC(=O)NC1CCNCC1 | -0.38
S=C(Nc1ccccc1)N1N=C2c3ccccc3CCC2C1c1ccc(Cl)cc1 (stereo not given) | -2.2
O=C(O)CC(O)c1nc2ccccc2[nH]1 (stereo not given) | 1.7
CCSCCOC(=O)C1=C(C)NC2=C(C(=O)CC(c3ccccc3)C2)C1c1ccc(N(C)C)cc1 (stereo not given) | 1.6
COC(=O)C1=C(C)NC2=C(C(=O)CC(c3ccc(OC)c(OC)c3)C2)C1c1ccc(OC)cc1OC (stereo not given) | 2.9
FC(F)(F)c1ccc(-c2csc(-c3ccc(C4SCCS4)cc3)n2)cc1 | -1.2
O=C1CC(c2ccccc2)c2ccc3ccccc3c2N1 (stereo not given) | 0.69
Cc1ccc(S(=O)(=O)c2ccc(C(=O)Nc3ccc(Cl)cc3)cc2[N+](=O)[O-])cc1 | 2.3
CCOC(=O)c1ccc(Cl)c(NC(=S)N(C)C)c1 | -0.41
CCOC(=O)C1=C(C)Nc2nc3ccccc3n2C1c1sccc1C (stereo not given) | -0.78
O=C(COC(=O)c1cccc(S(=O)(=O)N2CCSCC2)c1)c1ccccc1 | 1
C=CCC(Nc1cccc(Cl)c1)c1ccco1 (stereo not given) | -0.96
Cc1cc2nc(-c3cccc(N)c3C)oc2cc1C | 3*
CC(=O)N/C(=C/c1ccc(C)c(C)c1)C(=O)O | -0.84
SMILES | Dicer processing
Cc1ccc(-n2cnc3c(sc4nc(N5CCOCC5)c5c(c43)CC(C)(C)OC5)c2=O)cc1 | 0.71
CCOC(=O)c1sc2nc(-c3ccccc3OC)nc(C)c2c1C | 0.44
COC(=O)c1cc(=O)n(-c2ccccc2C(F)(F)F)[nH]1 | 3.2*
O=C(O)c1cc(-c2cccnc2)nc2ccccc12 | -1.5
CC(C)(CO)NC(=S)Nc1ccccc1F | 0.36
Cn1nccc1NS(=O)(=O)c1ccc(C(C)(C)C)cc1 | -0.85
COC(=O)C1=C(C)Nc2[nH]c(=O)[nH]c(=O)c2C1c1ccc(Br)cc1 (stereo not given) | 1.2
COc1ccc(N(C2C=CS(=O)(=O)C2)S(=O)(=O)c2ccc(Cl)cc2)cc1 (stereo not given) | -1
COC(=O)c1sccc1Oc1ccc(C(F)(F)F)cc1NC(=O)c1cnn(-c2ccccc2)c1C(F)(F)F | -1.1
C[C@]12CC[C@@H](O)CC1CCC1C2CC[C@](C)(C(=O)O)C1/C=C1/Nc2ccccc2C1=O (stereo not given in full) | 1.5
O=c1cc(O)c2c(Cl)cc(Cl)cc2[nH]1 | 1.1
CCOC(=O)c1sc(Nc2nc(C)c(CC)c(OC)n2)nc1C | 0.87
CN(C)CCNc1nc2c(c(=O)n(C)c(=O)n2C)n1CC(O)COc1ccccc1 (stereo not given) | -1.3
O=C1CC(c2ccccc2Cl)Oc2ccccc21 (stereo not given) | 0.15
CCCCCOC(=O)Cn1c(=O)oc2ccc(C)cc21 | 1
CCCc1cc(=O)[nH]c(SCc2ccc(Cl)cc2)n1 | -3.5
COc1cscc1C(=O)NNC(=O)c1cccc(C(F)(F)F)c1 | 1
COc1ccc2nc(C)cc(Nc3ccc(Br)cc3)c2c1 | 5*
CCOc1ccc(-c2nc3n(n2)C(c2ccc(OC)cc2)C2=C(CC(C)(C)CC2=O)N3)cc1 (stereo not given) | 1.4
CCCOc1ccc(C2C(C(=O)OC)=C(C)NC3=C2C(=O)CC(c2ccc(OC)cc2)C3)cc1 (stereo not given) | 2.1
O=C(Nc1cccnc1)C1CC(c2cccc(Br)c2)=NO1 (stereo not given) | 12
Cc1ccn2c(-c3csc(Nc4ccc(S(=O)(=O)Nc5cc(C)on5)cc4)n3)c(C)nc2c1 | 2.7
CCCNC(=O)NC1CCN(c2ncc(C(F)(F)F)cc2Cl)CC1 | -0.24
CCOC(=O)NC(Nc1ccccc1)(C(=O)OCC)C(F)(F)F (stereo not given) | 1.1
O=C(c1cccc(Cl)c1)N(Cc1cccs1)C1CCS(=O)(=O)C1 (stereo not given) | 1.8
SMILES | Dicer processing
CCc1ccc(NC2CC(=O)N(c3ccc(C)cc3Br)C2=O)cc1 (stereo not given) | 3.3*
COc1cccc(Cn2c(-c3nonc3N)nc3ccccc32)c1 | 4.2*
CN(C)c1ccc(C2Nc3ccccc3NC3=C2C(=O)CC(c2cccs2)C3)cc1 (stereo not given) | -3.1
CC(=O)Oc1ccc2oc(=O)sc2c1 | -1.2
Cc1sc(=Nc2ccccc2)n(-c2ccccc2)c1C | 0.16
CN=C(C)/C(C(=O)OC)=C(/O)c1cc(C(F)(F)F)cc(C(F)(F)F)c1 | 0.27
CCCc1cc(N2CCN(CCO)CC2)n2c(nc3ccccc32)c1C#N | 1.4
CCC(NS(=O)(=O)c1ccccc1)C(=O)O (stereo not given) | 0.71
Cn1ccnc1C(O)c1ccccc1 (stereo not given) | 1.3
COc1ccc(OC)c(S(=O)(=O)N(C(=O)c2cccnc2)c2ccc3oc(=O)sc3c2)c1 | 1.4
Cc1cccc(OCc2nc(-c3cccc(C)c3)no2)c1 | -1.9
COc1cc(C(=O)O)cc(Br)c1OC | 0.34
Nc1nc(-c2cccnc2)nn1C(=O)Cc1ccccc1 | 8.2*
c1ccc2oc(CCCc3nc4ccccc4o3)nc2c1 | 5.5*
CC(=O)Oc1ccc(N2C(=O)C3CC(C)=C(C)CC3C2=O)cc1 (stereo not given) | -0.08
CCOC(=O)N1c2ccccc2Sc2ccccc21 | 0.27
NC1=NC(c2ccccc2O)n2c(nc3ccccc32)N1 (stereo not given) | 3.6*
COC(=O)c1sc(Br)c(Br)c1O | -0.72
COc1ccc(/C=C2/N=C(C)OC2=O)cc1 | -0.48
Cc1cccc(NC(=S)NNC(=O)NNC(=S)Nc2cccc(C)c2)c1 | 1.6
Cc1cccc2[nH]c(SCc3ccccc3F)nc12 | 0.69
CCCC1=C(C(=O)OCC)C(c2cc(OC)ccc2OC)n2c(nc3ccccc32)N1 (stereo not given) | 1
N#Cc1cc2c(nc1SCC(N)=O)CCCC2 | 0.31
Cc1ccc(NC(=S)Nc2ccccc2N)c(C)c1 | 7*
COc1ccc(-c2nnc3c4ccccc4c(C)nn23)cc1S(=O)(=O)NC(C)C | 5*
O=C(NCc1ccco1)c1cc2n(n1)C(C(F)(F)F)CC(c1ccc(Br)cc1)N2 (stereo not given) | 3.5*
